# Measurements as given in ChEMBL document CHEMBL3433997, “St. Jude Leishmania screening dataset” (2016).
# Key:
# Assay type in all cases: functional
# [1] = biological target: Solute carrier family 2, facilitated glucose transporter member 1 (Homo sapiens) (UniProt P11166); test: ST_JUDE_LEISH: Cytotoxicity at 2uM final concentration against transgenic Leishmania Mexicana promastigotes LmGLUT1 that are glucose transport deficient and complemented with the human glucose transporter GLUT1. Activity is measured by DNA content using SYBR green in vitro
# Solute carrier family 2, facilitated glucose transporter member 1 (Homo sapiens), sequence (P11166 whole entry): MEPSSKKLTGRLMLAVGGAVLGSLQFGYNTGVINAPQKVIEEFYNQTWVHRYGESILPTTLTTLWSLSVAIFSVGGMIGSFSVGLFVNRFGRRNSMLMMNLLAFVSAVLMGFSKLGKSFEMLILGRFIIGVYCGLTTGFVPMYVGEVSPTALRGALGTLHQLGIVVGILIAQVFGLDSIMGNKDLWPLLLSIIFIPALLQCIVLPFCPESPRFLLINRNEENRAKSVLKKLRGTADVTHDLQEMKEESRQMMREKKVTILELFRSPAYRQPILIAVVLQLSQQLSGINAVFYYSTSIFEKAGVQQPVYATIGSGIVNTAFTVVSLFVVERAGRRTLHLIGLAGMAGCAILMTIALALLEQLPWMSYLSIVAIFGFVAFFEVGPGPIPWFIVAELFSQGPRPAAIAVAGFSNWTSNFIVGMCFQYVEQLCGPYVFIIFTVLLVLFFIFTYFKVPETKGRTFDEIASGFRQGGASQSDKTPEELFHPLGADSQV
# [2] = biological target: Hexose transporter 1 (Plasmodium falciparum) (UniProt O97467); test: ST_JUDE_LEISH: Cytotoxicity at 2uM final concentration against transgenic Leishmania Mexicana promastigotes LmPfHT that are glucose transport deficient and complemented with the Plasmodium falciparum hexose transporter. Activity is measured by DNA content using SYBR green in vitro
# [3] = biological target: Glucose transporter (Leishmania mexicana) (UniProt O61059); test: ST_JUDE_LEISH: Cytotoxicity at 2uM final concentration against transgenic Leishmania Mexicana promastigotes LmGT2 that are glucose transport deficient and complemented with the L. Mexicana glucose transporter 2. Activity is measured by DNA content using SYBR green in vitro
SMILES,inhibition [1] [%],inhibition [2] [%],inhibition [3] [%]
CC(C(=O)OCCOCn1cnc2c(=O)[nH]c(N)nc21)N(C)C(=O)OC(C)(C)C (stereo not drawn),-2.44,-1.51,-3.59
COC(=O)C(C)NCC(=O)c1ccccc1 (stereo not drawn),6.16,6.12,6.79
O=C(Nc1ccc(Cl)cc1)N1CCN(C2CCCCC2)CC1,4.49,2.78,3.2
O=C(c1ccc(F)c(F)c1)N1CCOC(CCN2CCC(c3ccccc3)CC2)(c2ccc(Cl)c(Cl)c2)C1 (stereo not drawn),4.15,2.12,3.63
Cc1cc(=NN=Cc2ccccc2F)c2cc(C(F)(F)F)ccc2[nH]1,1.67,3.04,0.5
FC(F)(F)c1ccc2[nH]c(-c3cccc(-c4cccc(CNCCc5ccncc5)c4)c3)nc2c1,4.96,4.69,5.06
Cc1cc2nc(-c3ccc(C(=O)NCc4ccc(C(C)(C)C)cc4)cc3)[nH]c2cc1C,3.51,2.34,-0.6
CN(C)CC(=O)Nc1ccc(-c2ccc3ccnc(N)c3c2)cc1,13.7,24.3,5.49
CCc1ccc(NC(=O)c2cccc(CN3CCCN(Cc4cccc(O)c4)CC3)c2)cc1,3.9,3.08,2.2
CC(C)NCc1ccc(-c2cccc(-c3nc4cc(F)ccc4[nH]3)c2)cc1,-1.78,0.53,-0.69
Cc1ccc(Cn2ncc(N3CC(C)NC(C)C3)c(Cl)c2=O)cc1NC(=O)Nc1ccc(-c2ccccc2)cc1 (stereo not drawn),14.6,13.9,13.6
CN1CCN(c2ccnc3cc4c(cc23)N(C(=O)Nc2ccc(-c3ccncc3)c3ccccc23)CC4)CC1,3.02,2.26,3.35
CCN1CCCC(Nc2ccnc3cc4ccccc4cc23)C1 (stereo not drawn),4.12,4.34,4.81
CCN(CC)CCN(Cc1ccc(-c2ccc(C(F)(F)F)cc2)cc1)C(=O)Cn1c(SCc2ccc(F)cc2)cc(=O)c2ccccc21,1.74,-0.14,1.57
COc1c(C2CCN(CCCCNC(=O)c3cc(-c4ccc(Cl)cc4)[nH]c3C)CC2)ccc2c1CCCC2,3.66,4.04,4.31
Cc1[nH]n(-c2cccc(C(F)(F)F)c2)c(=O)c1-c1ccc(Cl)cc1,3.56,6.35,5.69
